Reference: PubChem BioAssay AID430 (Sanford-Burnham Center for Chemical Genomics, 2006)
The whole screen tested about 63,000 compounds, of which about 1,100 (1.7%) were called active. The sample holds actives, similar compounds and a random draw of the others, so the mix is not that of the screen. Potency and affinity values are given separately. Values without a mark were called inactive. Rule as the data show it: active = cytotoxicity above about 50%; inactive = the rest.

Experiment: cytotoxicity in HPDE-C7 cells, cell-based, fluorescence, HTS (AID 430);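 also: cells exposed to compound for 48 hours before viability readout; 0% = vehicle and 100% = reference cytotoxic drug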
Conditions: HPDE-C7 pancreatic duct cells viability, at 10 µM, hits give high values

SMILES	cytotoxicity
COc1cc(C2CC(=O)c3cnc(N4CCN(Cc5ccccc5)CC4)nc3C2)cc(OC)c1OC (stereo not given)	46%
Cc1ccc(-c2csc3nc(C)n(-n4c(C)ccc4C)c(=O)c23)o1	10.1%
COc1cc(OC)cc(-c2nnc(Nc3nc4c(F)cccc4s3)o2)c1	8.8%
Cc1cc2n(n1)C(c1sccc1C)Nc1c(C)cccc1-2 (stereo not given)	-3.2%
Cc1cc2c(cc1C)NC(CC(=O)NCc1ccccc1)C(=O)N2 (stereo not given)	1.1%
COCCCn1c2nc3ccccc3nc2c2c(=O)n(Cc3ccccc3Cl)cnc21	-8.1%
O=c1[nH]c2ccc(S(=O)(=O)N3CCCCC3)cc2[nH]1	-1.4%
Cc1ccc2nc(SCCC#N)nc(C)c2c1	-10.1%
COCCNc1ncnc2c1cnn2Cc1ccc(Cl)cc1	31.2%
CC(C)c1[nH]nc2c1C(c1cccnc1)C(C#N)=C(N)O2 (stereo not given)	-15.1%
COc1ccc(N2CCN(C(=O)c3cc4c(-c5cccc(OC)c5)nn(C)c4s3)CC2)cc1	-2.7%
CC(C)n1c(Nn2cnnc2)nc2ccccc21	3.1%
COc1ccccc1CN1C(=O)[C@@H]2C(CCC(N)=O)NC3(C(=O)Nc4c3ccc(Cl)c4C)[C@@H]2C1=O (stereo not given in full)	-5.3%
CCOC(=O)C(C)Sc1nc(-c2cccs2)ccc1C#N (stereo not given)	59.2% (active)
CCc1cc(C(=O)Cc2cnn(-c3ccccc3)c2)c(O)cc1O	14.9%
O=C(COC(=O)CSCC(=O)N1CCCCC1)NCc1ccc(F)cc1	-5.4%
Cc1ccc(/C=c2\sc3nc(-c4ccccc4Br)nn3c2=O)o1	2.6%
CCOCCCNC(=O)C(NC(=O)c1ccc(=O)[nH]c1)c1ccccc1 (stereo not given)	2.7%
CCCCCn1c(CN2CCN(Cc3ccccc3)CC2)nc2c1c(=O)[nH]c(=O)n2C	0%
COc1ccc(C(=O)Oc2ccc3c(c2)OCO3)cc1OC	-13.3%
CC1=C(C)SC(=C(C#N)c2nnc(N3CCOCC3)n2-c2ccccc2)S1	23.4%
COc1cc(OC)cc(-n2nnnc2SCC(=O)N2CCCC2)c1	-7.2%
CCOC(=O)Nc1cc(=O)c2ccccc2o1	53.2% (active)
Cc1ccc(-c2csc3nnc(SCC(=O)Nc4nsc(-c5ccccc5)n4)n23)cc1	-4.6%

SMILES	cytotoxicity
C=CCOc1nc2c(c(=O)n(C)c(=O)n2C)n1Cc1ccc(Cl)cc1Cl	-22.3%
CCOC(=O)Nc1cccc(Nc2ccccc2)c1	4.6%
Cc1ccc(Nc2nc(N)nc(CN3CCN(c4ccccc4)CC3)n2)cc1Cl	72.1% (active)
CCOc1ccc(C2=Nn3c(nnc3-c3ccccc3OC)SC2)cc1	63.4% (active)
CN(CCOC(=O)c1ccc2c(c1)OCCO2)Cc1ccccc1	-14%
CCOC(=O)CC(=O)CSc1nc2c(c(C)c1C#N)CCC2	52.6% (active)
O=C(O)c1ccccc1C(=O)N1CCN(c2cccc(Cl)c2)CC1	6.7%
O=C(Nc1ccc2oc(-c3ccccc3)nc2c1)c1ccc2c(c1)OCCO2	13.4%
c1cncc(-c2nn3cnnc3s2)c1	3.2%
Cc1cc(C(=O)Nc2ccc(S(=O)(=O)N3CCCC3)cc2)cs1	-11.4%
Cc1ccc(C)c(Oc2nnnn2-c2ccccc2)c1	-0.9%
CC(C)NC(=O)CN(C)S(=O)(=O)c1ccc(F)cc1	1.5%
COc1ccc(C2(CCN)CC(C)N(C)CC2C)cc1 (stereo not given)	-5.8%
Cc1ccc(-c2nnc(SCc3ccccc3F)o2)cc1	1.8%
O=C(c1nn2c(C(F)(F)F)cc(-c3ccco3)nc2c1Br)N1CCCc2ccccc21	51.8% (active)
Cc1noc(C(=O)Nc2ccc3c(c2)OCO3)c1Cl	19.1%
CC1(C)Cc2c(c(N3CCCC3)nc3sc4c(N5CCN(CCO)CC5)ncnc4c23)CO1	60.5% (active)
Cc1ccc(-c2c3c(=O)n(C)c(=O)n(C)c3cn2Cc2ccccn2)cc1	-3.1%
CN(C)c1ccc(-c2nn3c(-c4ccccc4Cl)nnc3s2)cc1	63.8% (active)
C/C(=N\O)C1/C(=N/O)CC2C1C2(C)C (stereo not given)	-4.3%
Cc1ccccc1-c1nnc2s/c(=C\c3ccc(N(C)C)cc3)c(=O)n12	2.2%
CCOC(=O)c1[nH]c(C)c(C(=O)Nc2ccc(F)cc2)c1C	-4.5%
Nc1c(S(=O)(=O)c2cccs2)c2nc3ccccc3nc2n1/N=C/c1cccc(O)c1	64.6% (active)
C=CCOC(=O)C1=C(C)NC(SCC(=O)N(CC)CC)=C(C#N)C1c1ccco1 (stereo not given)	12.7%

SMILES	cytotoxicity
Cc1ccc(C(=O)C2=C(O)C(=O)N(c3ncccn3)C2c2ccc(Cl)cc2)o1 (stereo not given)	68.3% (active)
Cc1csc(NC(=O)C2CCC(C)(C(=O)O)C2(C)C)n1 (stereo not given)	-12.1%
CCCSc1nc(C)c(CC(=O)OCC)c(=O)[nH]1	4%
CC1(C)CC(=O)C2=C(C1)NC(Nc1nc3ccccc3o1)=NC21CCCC1	-16.5%
O=C(NCc1ccco1)c1sc(=S)n2c1[nH]c(=O)c1ccccc12	82.7% (active)
COc1cccc(-c2cc(C(=O)N3CCCc4ccccc43)no2)c1	-19.5%
CNc1oc(Cc2cccc3ccccc23)nc1C#N	3.8%
O=C(Nc1cc(C(F)(F)F)ccc1N1CCOCC1)c1ccco1	1.1%
COc1ccccc1-c1nnc2sc(-c3ccc(N(C)C)cc3)nn12	44.4%
Cc1oc(-c2ccc(Cl)cc2)nc1CN1CCC(C(=O)N2CCN(Cc3ccccc3)CC2)CC1	9.6%
CCOc1ccc(C2N(c3cc(Cl)ccc3OC)C(=O)C3CCCN32)cc1OC (stereo not given)	-15.6%
CCOc1ccc(-c2noc(-c3cccnc3)n2)cc1OC	0.1%
Cc1ccc(-c2ccc(=O)n(CCC(=O)NCCN3CCCCC3C)n2)cc1 (stereo not given)	5.1%
CSc1nc(N)nc(SCC(=O)OC(C)C)c1C#N	-1.7%
CCc1ccc(-c2nc(CN3CCC(C(=O)N4CCN(c5ccccn5)CC4)CC3)c(C)o2)cc1	26.2%
Cc1ccc2[nH]c(=O)c(CN(CCc3ccccc3)Cc3nnnn3CC3CCCO3)cc2c1 (stereo not given)	9.4%
Cc1cccnc1Nc1nc(-c2ccc(O)cc2O)cs1	67.2% (active)
CCOc1cc(S(=O)(=O)NCC2OCCc3ccccc32)c(OCC)cc1-n1cnnn1 (stereo not given)	2.3%
O=C(CCc1ccccc1)Nc1ccncc1	0.1%
CCOC(=O)c1c(C2CCN(C(=O)OCC)CC2)nc2ccccn12	0%
COc1ccc(-c2nc3cc(NC(=O)c4ccc5c(c4)OCO5)ccc3o2)cc1	1.2%
O=C(O)c1c[nH]ccc1=O	-18.4%
Cc1nc(NC(=O)c2ccco2)sc1C(=O)Nc1ccc(Br)cc1	65.7% (active)
COc1cccc(CN(Cc2cccnc2)S(=O)(=O)c2ccc(-n3cnnn3)c(C)c2)c1OC	-18%

SMILES	cytotoxicity
O=C(CCNS(=O)(=O)c1cccs1)Nc1ccccc1F	-34.3%
CCCC(=O)Nc1sc2c(c1C#N)CCCC2	2.6%
COc1cc(-c2nnc(COc3ccc4cc(Br)ccc4c3)o2)cc(OC)c1OC	78.6% (active)
COc1ccc(Cl)cc1N1CC(C(=O)Nc2nccs2)CC1=O (stereo not given)	2.4%
Oc1ccc(N=Cc2ccc(O)c(O)c2)cc1	18%
O=C(Cn1nc(-c2ccccc2)c2ccccc2c1=O)NCCN1CCOCC1	-11.2%
COc1ccc(N(CC(=O)Nc2cc(C)ccc2OC)S(=O)(=O)c2c(C)noc2C)cc1	11.2%
O=C(O)CSc1ncn[nH]1	1%
CCC(C)n1cnc2c(c1=O)c1nc3ccccc3nc1n2-c1ccc2c(c1)OCCO2 (stereo not given)	-13.4%
CCCc1cc(C(=O)Nc2sc(C(C)=O)c(C)c2C(=O)OCC)no1	-5.5%
Cc1ccc2c(c1)c1c(n2CC(O)Cn2nc(C)c(Br)c2C)C(=O)CCC1 (stereo not given)	-7.3%
CCC(=O)Nc1ccc(NC(=O)c2cc3ccccc3o2)cc1	-18.1%
CCN1CCCC1CN(Cc1cc2cc(C)cc(C)c2[nH]c1=O)C(=O)Nc1ccccc1OC (stereo not given)	15.1%
C=CCc1cccc(/C=N/c2ncn[nH]2)c1O	4.1%
CCSC(SCC)[C@H](O)[C@@H](O)[C@H](O)[C@H](O)CO	11.2%
Cc1c(-c2ccccc2)nc(N)c(C#N)c1-c1ccco1	-4.2%
CCOCC(=O)Nc1nnc(Cc2ccc(OC)c(OC)c2)s1	-11.9%
c1ccc(-c2nnc(N3CCN(c4ccccn4)CC3)c3ccccc23)cc1	5.2%
Cn1c(Cn2nnc3ccccc32)nnc1SCC(=O)N1c2ccccc2CCc2ccccc21	-18%
CC(=O)N1CCc2cc(S(=O)(=O)CCC(=O)NCc3ccc4c(c3)OCO4)ccc21	-4.4%
CCNc1nc(NC(C)C)nc(N(C#N)CCOc2ccc(Cl)cc2Cl)n1	94.5% (active)
O=C(Oc1ccccc1C(=O)N1CCOCC1)c1ccc(Br)cc1	-14.1%
O=C1c2oc3ccccc3c(=O)c2C(c2cccc(O)c2)N1CCCN1CCOCC1 (stereo not given)	-13.7%
